In PubChem BioAssay (NCATS):
Inconclusive results are not listed. Activity calls are given as the source filed them. Calls follow the shape of the dose curve; as a rule, active = well fitted curve in the direction sought with a large enough effect; inconclusive = small, poorly fitted or top-dose-only effect, or another doubt; inactive = no such curve, though single readings can be large; an effect the other way counts as inactive or inconclusive.

Experiments:
[1] = Quantitative High-Throughput drug screen in 47 multiple myeloma cell lines against the NCATS MIPE library collection: FR4_PLB cell viability assay (AID 1918924; also: nearly all actives have a fitted effect of over 35% in size)
Method in brief: (§1)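 Luminescent ATP measurement with CellTiter-Glo gives viability, scaled between DMSO-only wells (100%) and media-only wells (0%). Cells, 500 per well, faced library compounds for 48 hours at 37C.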

[2] = Quantitative High-Throughput drug screen in 47 multiple myeloma cell lines against the NCATS MIPE library collection: Delta47_JCRB cell viability assay (AID 1918925; also: nearly all actives have a fitted effect of over 45% in size)
Method in brief: as §1

[3] = Quantitative High-Throughput drug screen in 47 multiple myeloma cell lines against the NCATS MIPE library collection: EJM_DSMZ cell viability assay (AID 1918926; also: nearly all actives have a fitted effect of over 30% in size)
Method in brief: as §1

[4] = Quantitative High-Throughput drug screen in 47 multiple myeloma cell lines against the NCATS MIPE library collection: AMO1_DSMZ cell viability assay (AID 1918927; also: nearly all actives have a fitted effect of over 30% in size)
Method in brief: as §1

[5] = Quantitative High-Throughput drug screen in 47 multiple myeloma cell lines against the NCATS MIPE library collection: ARP1_JJKsccF8 cell viability assay (AID 1918928; also: nearly all actives have a fitted effect of over 40% in size)
Method in brief: (§2)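 ATP readout (CellTiter-Glo), 48 h drug incubation, 37 °C/5% CO2, 500 cells per well; normalisation to DMSO (100%) and media-only (0%) controls.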

[6] = Quantitative High-Throughput drug screen in 47 multiple myeloma cell lines against the NCATS MIPE library collection: ARD_JJKsccE7 cell viability assay (AID 1918929)
Method in brief: as §1

[7] = Quantitative High-Throughput drug screen in 47 multiple myeloma cell lines against the NCATS MIPE library collection: Karpas620_DSMZ cell viability assay (AID 1918959); also: nearly all actives have a fitted effect of over 30% in size
Method in brief: as §1

[8] = Quantitative High-Throughput drug screen in 47 multiple myeloma cell lines against the NCATS MIPE library collection: KMM1_JCRB cell viability assay (AID 1918960); also: nearly all actives have a fitted effect of over 30% in size
Method in brief: as §2

[9] = Quantitative High-Throughput drug screen in 47 multiple myeloma cell lines against the NCATS MIPE library collection: Karpas417_ECACC cell viability assay (AID 1918961); conditions: Karpas417 myeloma viability, CellTiter-Glo ATP luminescence, 48 h; viability (% of DMSO): at 45.8 µM (top of the series)
Method in brief: (§3)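 Steps: seed 500 cells per well; pin-transfer MIPE 4.0 library; incubate 48 h at 37C, 5% CO2, humidified; add CellTiter-Glo, 5 min room temperature; read luminescence.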

[10] = Quantitative High-Throughput drug screen in 47 multiple myeloma cell lines against the NCATS MIPE library collection: KHM11_PLB cell viability assay (AID 1918962); also: nearly all actives have a fitted effect of over 35% in size
Method in brief: as §1

[11] = Quantitative High-Throughput drug screen in 47 multiple myeloma cell lines against the NCATS MIPE library collection: JIM3_ECACC cell viability assay (AID 1918963; also: nearly all actives have a fitted effect of over 35% in size)
Method in brief: as §1

[12] = Quantitative High-Throughput drug screen in 47 multiple myeloma cell lines against the NCATS MIPE library collection: JIM1_ECACC cell viability assay (AID 1918964)
Method in brief: as §1

[13] = Quantitative High-Throughput drug screen in 47 multiple myeloma cell lines against the NCATS MIPE library collection: JJN3_DSMZ cell viability assay (AID 1918966; also: nearly all actives have a fitted effect of over 50% in size)
Method in brief: as §1

[14] = Quantitative High-Throughput drug screen in 47 multiple myeloma cell lines against the NCATS MIPE library collection: H1112_PLB cell viability assay (AID 1918967; also: nearly all actives have a fitted effect of over 30% in size)
Method in brief: as §1

[15] = Quantitative High-Throughput drug screen in 47 multiple myeloma cell lines against the NCATS MIPE library collection: Karpas25_ECACC cell viability assay (AID 1918968; also: nearly all actives have a fitted effect of over 35% in size)
Method in brief: as §1

[16] = Quantitative High-Throughput drug screen in 47 multiple myeloma cell lines against the NCATS MIPE library collection: KMS27_JCRB cell viability assay (AID 1918970); also: nearly all actives have a fitted effect of over 30% in size
Method in brief: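 ATP-based viability (CellTiter-Glo luminescence) is measured in cells treated 48 h with approved and investigational drugs at 37 °C. Controls are DMSO-only wells for full viability and media-only wells for none.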

[17] = Quantitative High-Throughput drug screen in 47 multiple myeloma cell lines against the NCATS MIPE library collection: KMS12BM_JCRB cell viability assay (AID 1918971); also: nearly all actives have a fitted effect of over 35% in size
Method in brief: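 qHTS of the MIPE 4.0 collection: 500 myeloma cells/well, 48 h drug exposure at 37C in 5% CO2, then CellTiter-Glo for 5 min at room temperature before luminescence reading.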

[18] = Quantitative High-Throughput drug screen in 47 multiple myeloma cell lines against the NCATS MIPE library collection: KMS12PE_JCRB cell viability assay (AID 1918972); also: nearly all actives have a fitted effect of over 30% in size
Method in brief: as §3

[19] = Quantitative High-Throughput drug screen in 47 multiple myeloma cell lines against the NCATS MIPE library collection: KMS20_JCRB cell viability assay (AID 1918973); also: nearly all actives have a fitted effect of over 45% in size
Method in brief: as §1

[20] = Quantitative High-Throughput drug screen in 47 multiple myeloma cell lines against the NCATS MIPE library collection: INA6_PLB cell viability assay (AID 1918965; also: nearly all actives have a fitted effect of over 55% in size)
Method in brief: as §3
Potency is read from the fitted curve at half-maximal effect.

With `CC(C)C[C@H](NC(=O)CNC(=O)c1cc(Cl)ccc1Cl)B(O)O` the Potency [1] was 83.3 nM (active), the Potency [2] was 46.9 nM (active) and the Potency [3] was 148 nM (active). The Potency [4] was 46.9 nM (active), the Potency [5] was 59 nM (active) and the Potency [6] was 74.3 nM (active). The Potency [7] was 118 nM (active), the Potency [8] was 66.2 nM (active) and the Potency [9] was 41.8 nM (active). The Potency [10] was 46.9 nM (active), the Potency [11] was 105 nM (active) and the Potency [12] was 105 nM (active). The Potency [13] was 105 nM (active), the Potency [14] was 105 nM (active) and the Potency [15] was 41.8 nM (active). The Potency [16] was 118 nM (active), the Potency [17] was 132 nM (active) and the Potency [18] was 74.3 nM (active). For the same compound, the Potency [19] was 132 nM (active).
For `COc1ccc(C(=O)CC2(O)C(=O)Nc3c(Cl)ccc(Cl)c32)cc1` (configuration not stated), the Potency [1] was 833 nM (active), the Potency [2] was 3720 nM (active) and the Potency [3] was 3320 nM (active). For the same compound, the Potency [4] was 526 nM (active), the Potency [5] was 3720 nM (active) and the Potency [6] was 1320 nM (active). For the same compound, the Potency [8] was 1180 nM (active), the Potency [10] was “inactive” and the Potency [20] was 2350 nM (active). For the same compound, the Potency [13] was 6620 nM (active), the Potency [14] was 13200 nM (active) and the Potency [16] was 1050 nM (active). For the same compound, the Potency [17] was 2090 nM (active) and the Potency [18] was 1320 nM (active).
For `CCS(=O)(=O)c1cccc(-c2cc(C(=O)NC3CCN(C)CC3)c(C)c3[nH]c4ncc(C)cc4c23)c1`, the Potency [1] was 2350 nM (active), the Potency [2] was 662 nM (active) and the Potency [3] was 2640 nM (active). For the same compound, the Potency [4] was 9350 nM (active), the Potency [5] was 2090 nM (active) and the Potency [6] was 3320 nM (active). For the same compound, the Potency [7] was 1660 nM (active), the Potency [8] was 2960 nM (active) and the Potency [10] was 526 nM (active). The Potency [20] was 418 nM (active), the Potency [13] was 1660 nM (active) and the Potency [14] was 4690 nM (active). The Potency [15] was 1180 nM (active), the Potency [16] was 1320 nM (active) and the Potency [17] was 5900 nM (active). The Potency [18] was 3320 nM (active) and the Potency [19] was 1320 nM (active).
In the case of `Cc1cn2c(-c3cn[nH]c3)cnc2c(Nc2ccc(C(=O)N3CCNCC3)cc2F)n1`, the Potency [1] is reported as 16600 nM (active), the Potency [2] is reported as 7430 nM (active) and the Potency [3] is reported as 18700 nM (active). The Potency [4] was “inactive”, the Potency [5] was 23500 nM (active) and the Potency [6] was 5900 nM (active). The Potency [10] was 16600 nM (active), the Potency [11] was 23500 nM (active) and the Potency [12] was 2090 nM (active). The Potency [14] was 20900 nM (active), the Potency [15] was 18700 nM (active) and the Potency [17] was 14800 nM (active). For the same compound, the Potency [18] was 5260 nM (active) and the Potency [19] was 18700 nM (active).
With `CC[C@H]1CN2CCc3cc(OC)c(OC)cc3[C@H]2C[C@@H]1C[C@@H]1NCCc2cc(OC)c(OC)cc21` the Potency [1] was 372 nM (active), the Potency [2] was 166 nM (active) and the Potency [3] was 187 nM (active). For the same compound, the Potency [4] was 235 nM (active), the Potency [5] was 187 nM (active) and the Potency [6] was 296 nM (active). The Potency [7] was 235 nM (active), the Potency [8] was 187 nM (active) and the Potency [10] was 166 nM (active). The Potency [11] was 264 nM (active), the Potency [13] was 209 nM (active) and the Potency [14] was 264 nM (active). The Potency [15] was 118 nM (active), the Potency [16] was 148 nM (active) and the Potency [17] was 209 nM (active). The Potency [18] was 132 nM (active) and the Potency [19] was 590 nM (active).
In the case of `Cc1nc(N)ncc1-c1nc(N2CCOCC2)c2sc(C(C)(C)O)cc2n1`, the Potency [1] is reported as 8330 nM (active), the Potency [2] is reported as 235 nM (active) and the Potency [3] is reported as 1480 nM (active). The Potency [4] was 1320 nM (active), the Potency [5] was 105 nM (active) and the Potency [6] was 33.2 nM (active). The Potency [8] was 332 nM (active), the Potency [10] was 662 nM (active) and the Potency [12] was 41.8 nM (active). The Potency [20] was 3720 nM (active), the Potency [13] was 5260 nM (active) and the Potency [14] was 6620 nM (active). The Potency [15] was 418 nM (active), the Potency [16] was 235 nM (active) and the Potency [17] was 8330 nM (active). For the same compound, the Potency [19] was 1320 nM (active).
For `Cc1cc(Nc2ncnc3ccc(-c4ccc(CNCCS(C)(=O)=O)o4)cc23)ccc1Oc1ccn2ncnc2c1`, the Potency [1] was 18700 nM (active), the Potency [2] was 1660 nM (active) and the Potency [3] was 20900 nM (active). The Potency [4] was 935 nM (active), the Potency [5] was 11800 nM (active) and the Potency [6] was 2350 nM (active). The Potency [7] was 5260 nM (active), the Potency [8] was 1180 nM (active) and the Potency [10] was 6620 nM (active). For the same compound, the Potency [11] was 9350 nM (active), the Potency [20] was 1870 nM (active) and the Potency [13] was 18700 nM (active). The Potency [14] was 6620 nM (active), the Potency [15] was 332 nM (active) and the Potency [16] was 2640 nM (active). The Potency [17] was 18700 nM (active), the Potency [18] was 5260 nM (active) and the Potency [19] was 2090 nM (active).
In the case of `Fc1cc(-c2cccc3ncc(-c4cnn(C5CCNCC5)c4)nc23)cc(F)c1CN1CCOCC1`, the Potency [1] is reported as 18700 nM (active), the Potency [2] is reported as 7430 nM (active) and the Potency [3] is reported as 20900 nM (active). The Potency [4] was 8330 nM (active), the Potency [5] was 16600 nM (active) and the Potency [7] was 7430 nM (active). The Potency [8] was “inactive”, the Potency [9] was 418 nM (active) and the Potency [10] was 6620 nM (active). For the same compound, the Potency [11] was 16600 nM (active), the Potency [20] was 4180 nM (active) and the Potency [13] was 16600 nM (active). For the same compound, the Potency [14] was 23500 nM (active), the Potency [15] was 7430 nM (active) and the Potency [16] was 8330 nM (active). The Potency [17] was 18700 nM (active), the Potency [18] was 6620 nM (active) and the Potency [19] was 5260 nM (active).
With `CCCCN1CCC(CNC(=O)c2c3n(c4ccccc24)CCCO3)CC1` the Potency [1] was 11800 nM (active), the Potency [2] was 6620 nM (active) and the Potency [3] was 1480 nM (active). The Potency [4] was 13200 nM (active), the Potency [5] was 20900 nM (active) and the Potency [6] was 16600 nM (active). The Potency [10] was 11800 nM (active), the Potency [11] was 18700 nM (active) and the Potency [20] was 16600 nM (active). For the same compound, the Potency [13] was 2090 nM (active), the Potency [14] was 9350 nM (active) and the Potency [15] was 8330 nM (active). The Potency [17] was 10500 nM (active) and the Potency [19] was 13200 nM (active).
